Data as given in PubChem BioAssay (EPA / NIEHS).
Activity calls are given as the source filed them. How the source made its calls: active means hit-call score of the fitted dose curve at least 0.9, where 1 is the maximum; inactive means score below 0.9.

Read-out: Alkaline Phosphatase, Placental (ALPP) gene, ALPP (gene 250)
Assay: LTEA_HepaRG_ALPP: Life Technologies and Expression Analysis (LTEA) Assay for Alkaline Phosphatase, Placental (ALPP) gene using HepaRG (AID 2283468);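 on AC50: ALPP transcript by TaqMan qRT-PCR normalized to ACTB GAPDH and POLR2A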
Conditions: mRNA level, 48 h; actives raise or lower the signal
Protocol: LTEA_HepaRG is a cell based, multiplexed-readout assay that uses HepaRG, a human liver cell line, with measurements taken at 48 hours after chemical dosing on a 96-well plate.LTEA_HepaRG_ALPP is one of 102 assay component(s) measured in the LTEA HepaRG cell culture assay. It is a marker of Cell proliferation, survival, death.Data from the assay component LTEA_HepaRG_ALPP was analyzed into 1 endpoint. This assay endpoint, LTEA_HepaRG_ALPP, was analyzed with bidirectional fitting relative to DMSO as the negative control and baseline of activity. Using a type of inducible reporter, measures of mRNA induction for gain or loss-of-signal activity can be used to understand regulation of transcription factor activity. To generalize the intended target to other relatable targets, this assay endpoint is annotated to the phosphatase intended target family, where the subfamily is Cell proliferation, survival, death.
A total of 1060 chemcials from the ToxCast library were tested in eight-point concentration-response experiments. Cell culture and cytotoxicity assays were conducted at Thermo Fisher Scientific's Custom Services facility (Madison, WI). A single lot of human HepaRG cells (Thermo Fisher Scientific, Frederick, MD) was used for the cell culture experiments. 96-well format collagen type I coated plates of human HepaRG cells were prepared using established methods. Briefly, cryopreserved HepaRG cells were thawed, plated at a density of approximately 100,000 cells/well in HepaRG Thaw, Plate, and General Purpose media (HPRG770, Thermo Fisher Scientific), and incubated for 48 hours. 0.5% DMSO was selected as vehicle control to balance the requisite need of DMSO in HepaRG cultures to maintain differentiation (for example, baseline metabolism, proportions of hepatocytes vs. cholangiocytes), while enabling further hepatic receptor pathway activation (for example, PXR and CAR) in response to chemical exposure. 48 hours after plating, the culture medium was replaced with HepaRG Serum-Free Incudtion Media. Cells were exposed to each test chemical in duplicate and maintained in CO2 incubators for another 48 hours. Chemical plates were thawed to room temperature and 200x concentrations of treatment groups were prepared. 8-point conentration-reponse curves were made with the highest exposure at 100 uM, followed by half-log dilutions, all in 0.5% DMSO. Each test plate contained variouse controls, induction positive controls (1mM phenobarbital), cytotoxicity positive controls ([…] aflatoxin B1), vehicle controls (0.5% DMSO), and total lysis controls (0.5% DMSO). Cell morphology images were taken using an Essen IncuCyte FLR automated microscope, with six 96-well plates imaged in about 24 minutes. Images were captured and exported and JPEG files. Spent culture media was transfered to black-well plates for the LDH assay, and remaining media was sorted at -80 C for later use. Cells were treated with RLT buffer and frozen until shipped for gene expression analysis. Total RNA was isolated from the cell suspension in 75 uL of Buffer RLT (Qiagen, Germantown, MD 20874) by Quintiles/Expression Analysis (Durham, NC) using a custom isolation procedure. Total RNA from each plate well was transferred to a preamplification plate. Fluidigm's 96.96 Dynamic ArrayTM (Fluidigm, Amsterdam, the Netherlands) technology was used for gene expression analyses by quantitative reverse transcription polymerase chain reaction (qRT-PCR, performed by Quintiles/Expression Analysis, Durham, NC)89. Standard TaqManTM Assays (Applied Biosystems/ThermoFisher Scientific, Foster City, CA) were used to assess the expression of 93 genes selected based on their selectivity and sensitivity to important hepatic receptors known to be modulated by environmental chemicals; importance in human hepatocyte functionality; and hepatotoxicity. […]

Structure (SMILES) | AC50 | outcome
C[C@@H]1C[C@@H]([C@H](O)CC2CC(=O)NC(=O)C2)C(=O)[C@@H](C)C1 | 73.8 µM (active) | 
CCCCCCCCc1ccc(O)cc1 |  | inactive
Cn1sc(Cl)cc1=O |  | inactive
Oc1cccc2cccnc12 |  | inactive
O=C(O)C(Cl)(Cl)Cl |  | inactive
C=CC(=O)OCCCCCC(C)C |  | inactive
ClCC(Cl)CCl |  | inactive
O=c1[nH]c(=O)[nH]c(=O)[nH]1 |  | inactive
CCOP(=S)(OCC)SCSP(=S)(OCC)OCC |  | inactive
CC(=O)[O][Hg][c]1ccccc1 | 0.646 µM (active) | 
ClC1(Cl)C2(Cl)C3(Cl)C4(Cl)C(Cl)(Cl)C5(Cl)C3(Cl)C1(Cl)C5(Cl)C24Cl (stereo unspecified) |  | inactive
COc1cc(-c2ccc(N)c(OC)c2)ccc1N |  | inactive
CCOP(=S)(OCC)Oc1nc(Cl)c(Cl)cc1Cl |  | inactive
O=C(O)C(F)(F)C(F)(F)C(F)(F)C(F)(F)C(F)(F)C(F)(F)F |  | inactive
O=C1C2(Cl)C3(Cl)C4(Cl)C(Cl)(Cl)C5(Cl)C3(Cl)C1(Cl)C5(Cl)C24Cl (stereo unspecified) | 26.7 µM (active) | 
O=C(Nc1ccc2[nH]ccc2c1)c1cc2cc(F)ccc2n1Cc1cccc(F)c1 | 14.4 µM (active) | 

Structure (SMILES) | AC50 | outcome
CC12CC1(C)C(=O)N(c1cc(Cl)cc(Cl)c1)C2=O (stereo unspecified) |  | inactive
O=[N+]([O-])c1ccc(O)c([N+](=O)[O-])c1 |  | inactive
CC(C)(OO)c1ccccc1 |  | inactive
CCC(C)(C)c1ccc(O)c(C(C)(C)CC)c1 |  | inactive
C=C(C)C(=O)[O][Sn]([CH2]CCC)([CH2]CCC)[CH2]CCC | 1.58 µM (active) | 
CCC(=O)C(CC(C)N(C)C)(c1ccccc1)c1ccccc1 (stereo unspecified) |  | inactive
CC(C)(c1ccccc1)c1ccc(O)c(C(C)(C)c2ccccc2)c1 |  | inactive
NC(=O)O |  | inactive
C[C@]12CCC(=O)C[C@@H]1CC[C@@H]1[C@@H]2CC[C@]2(C)[C@@H](O)CC[C@@H]12 |  | inactive
CC(C)(C)c1cc(O)ccc1O |  | inactive
O=C(O)C(F)(F)C(F)(F)C(F)(F)C(F)(F)C(F)(F)C(F)(F)C(F)(F)C(F)(F)C(F)(F)C(F)(F)F |  | inactive
CCN1CCC2(CC1)COc1cc3c(cc12)N(C(=O)c1ccc(-c2ccc(-c4nnc(C)o4)cc2C)cc1)CC3 |  | inactive
Cc1ccccc1N |  | inactive
CC(C)(C)CC(C)(C)c1ccc(O)cc1 |  | inactive
CN(C)N=O |  | inactive
